Screening results from PubChem BioAssay.
Most compounds without a hit are left out; they make up all but 3% or so of the library.
RE007 growth inh: less growth of the S. pombe RE007 Vpr strain. S. pombe RE007 Vpr strain, BacTiter-Glo ATP luminescence, 24 h. Potency, µM (top dose mostly 92.2 µM), without a hit: at the top dose activity change, negative = less growth, most hits filed as inhibitors. 360,000 tested, 0.21% active; active = well fitted falling curve with a large enough effect; inconclusive = small, poorly fitted or top-dose-only effect; inactive = no such curve, though single readings can be large or run the other way; also: nearly all actives have a fitted effect of over 50% in size
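Fission yeast strain RE007, carrying one chromosomally integrated HIV-1 vpr copy, was seeded at OD 0.01 in PMG+AL medium with 23 nL pinned compound. After 24 h at 30 °C and 99% humidity, viability was read by BacTiter-Glo luminescence.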
LmPK inhibitor: inhibitors of Leishmania mexicana pyruvate kinase. Q27686. purified LmPK, Kinase-Glo ATP luminescence, 1 h. Potency, µM (highest dose often 57.5 µM), for inactives: top-dose activity change, negative = inhibition, usual class: inhibitors. 290,000 tested, 0.37% active
Target sequence (Q27686 whole entry, looked up): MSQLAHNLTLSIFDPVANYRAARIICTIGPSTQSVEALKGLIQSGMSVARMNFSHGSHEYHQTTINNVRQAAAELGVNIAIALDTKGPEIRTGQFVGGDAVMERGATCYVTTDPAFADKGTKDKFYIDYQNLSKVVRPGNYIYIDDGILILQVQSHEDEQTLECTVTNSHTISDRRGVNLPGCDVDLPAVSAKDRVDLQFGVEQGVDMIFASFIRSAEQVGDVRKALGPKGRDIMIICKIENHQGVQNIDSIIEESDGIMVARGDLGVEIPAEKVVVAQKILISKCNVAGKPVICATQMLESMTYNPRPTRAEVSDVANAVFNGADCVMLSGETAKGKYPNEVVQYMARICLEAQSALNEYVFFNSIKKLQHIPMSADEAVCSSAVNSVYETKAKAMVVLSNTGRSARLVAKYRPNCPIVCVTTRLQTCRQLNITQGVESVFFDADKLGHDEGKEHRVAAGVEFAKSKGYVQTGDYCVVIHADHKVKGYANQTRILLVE
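Pyruvate kinase activity monitored as ATP production (luciferase luminescence). Conditions: 0.1 nM enzyme, 0.5 mM PEP, 0.1 mM ADP, 1 h, RT; normalized against uninhibited and no-enzyme wells.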
Tb PYK inh: T. brucei pyruvate kinase inhibition | 410,000 tested, 0.12% active | TbPYK enzyme, Kinase-Glo Plus ATP luminescence, 45 min | Q57TT1 | Potency, µM (doses to about 76.8 µM), for inactives: top-dose activity, negative = inhibition, usual class: inhibitors; also: nearly all actives have a fitted effect of over 50% in size
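Enzyme and substrate buffer are dispensed first and compound is pin-transferred. ADP at 130 uM final then starts the reaction, which runs 45 min at room temperature. Detection reagent is added for 10 min before luminescence is imaged.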
Sm TGR inh: inhibitors of Schistosoma mansoni thioredoxin glutathione reductase | purified TGR, DTNB reduction, TNB absorbance 405 nm | Potency, µM (top dose mostly 114 µM), without a hit: top-dose activity change, negative = inhibition, actives largely listed as inhibitors | 360,000 tested, 3% active | AID 485364 | Q962Y6; also: nearly all actives have a fitted effect of over 60% in size
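TGR 20 nM + NADPH 100 uM (dispensed conc.), cpd preinc 15 min RT; start with NADPH (500 uM addition) then DTNB (15 mM addition). Kinetic TNB absorbance, 405 nm filter. Four-parameter Hill fit across titration.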
* = called active by the depositor; ? = inconclusive; nt = no result given; [ ] = dose if it differs, or a comment. Unless noted, calls follow the shape of the dose curve; as a rule, active = well fitted curve in the direction sought with a large enough effect; inconclusive = small, poorly fitted or top-dose-only effect, or another doubt; inactive = no such curve, though single readings can be large; an effect the other way counts as inactive or inconclusive. % is scaled to controls: 0 for no effect and ±100 for the full control effect; potency is read from the fitted curve at half-maximal effect.

SMILES | RE007 growth inh | LmPK inhibitor | Tb PYK inh | Sm TGR inh
OC(c1ccccn1)c1c[nH]c2ccccc12 (configuration not stated) | -15% | -1% | -7% | 22µM*
O=C(NP(=O)(N1CCCC1)N1CCCC1)C1=C(N2CCOCC2)/C(=C/c2cccc([N+](=O)[O-])c2)CC1 | -15% | -2% | -4% | 18µM*
O=C(N/N=C/c1ccc2ncccc2c1)c1ccco1 | -14% | 14µM* | -19% | -14%
Fc1ccc(C2Nc3cccc4cccc(c34)N2)cc1 | 7% | 0% | -9% | 18µM*
CC1=C(C)/C(=N/OC(=O)c2cccc([N+](=O)[O-])c2)C=CC1=O | -20% | 3% | -8% | 11µM*
CC(C)Oc1ccc(C(=O)CCN2CCCCC2)cc1 | 40µM* | 4% | -17% | 0.4µM*
COC(=O)c1cc(NC(=O)CC2C(=O)OCCN2Cc2ccccc2)cc(C(=O)OC)c1 (configuration not stated) | nt | nt | 18% | -34%
O=C(CN1C(=O)/C(=C\c2ccco2)SC1=S)Nc1ccc(O)cc1C(=O)O | 4% | 16% | -19% | 25µM*
O=C(/C=C/c1ccco1)NC(=S)Nc1nc(-c2ccc(Cl)cc2)cs1 | -24% | 2% | -11% | -4%
COc1ccc(C(C)=O)cc1COC(=O)C(CO)NS(=O)(=O)c1ccc(Br)cc1 (configuration not stated) | 6% | 0% | 4% | 13µM*
Cn1cnc([N+](=O)[O-])c1Oc1cccc2ccccc12 | -16% | 0% | 4% | 25µM*
CC(C)(C)c1ccc(/C=C/C(=O)N2CCN(c3ncccn3)CC2)cc1 | -2% | 0% | -6% | -2%
O=[N+]([O-])c1cccc(/C=C2\CCC(/C=N/Nc3ccc4ccccc4n3)=C2N2CCOCC2)c1 | -14% | 1% | 7% | -7%
O=C(O)c1ccc(-c2ccccc2)[nH]c1=O | -2% | -8% | -18% | -8%
CC(=O)c1cccc(NC2c3ccccc3C(=O)N2Cc2ccco2)c1 (configuration not stated) | 3% | 4% | -1% | ?
CC(=O)N1CCc2cc(S(=O)(=O)NC(CC(C)C)C(=O)NCCc3ccc(C)cc3)ccc21 (configuration not stated) | nt | nt | 8% | -1%
COC(=O)N1C(=O)[C@@](CC(C)C)(c2ccccc2)N1C(=O)OC | nt | 5% | nt | 3.5µM*
COc1ccc(S(=O)(=O)Nc2cc3c(cc2NCc2ccccc2)n(C)c(=O)n3C)cc1OC | nt | nt | -15% | -7%
C=CS(=O)(=O)c1sc(Cl)c(N2CCOCC2)c1[N+](=O)[O-] | -25% | -2% | -6% | 0.1µM*
CCOC(=O)c1c(N2C(=O)CC(Sc3ccccc3C(=O)O)C2=O)sc(C)c1C (configuration not stated) | -11% | -1% | 5% | 4.5µM*
O=C(NCc1ccco1)c1ccccc1NS(=O)(=O)c1ccc(Cl)s1 | 2% | 11% | -16% | 28µM*
CCOC(=O)c1ccc(-n2c(CCC(=O)O)ccc2-c2cccs2)cc1 | ? | 1% | ? | 5.6µM*
O=C1NC(c2ccccn2)Nc2sc3c(c21)CCC3 (configuration not stated) | ? | -9% | -13% | 32µM*
COc1ccc(NC(=O)c2ccc(-c3nc(CSc4ccccc4)c(C)o3)cc2)c(OC)c1 | nt | nt | -1% | -25%
Cc1ccc(S(=O)(=O)Nc2cc3c(cc2Cl)n(C)c(=O)c(=O)n3C)cc1 | nt | nt | -1% | 3%
SMILES | RE007 growth inh | LmPK inhibitor | Tb PYK inh | Sm TGR inh
CN1CCCN(CC(O)COCc2cccs2)CC1 (configuration not stated) | 0% | 1% | 12% | 50µM*
CC12C=CC(=O)C=C1CCC1C2C(O)CC2(C)C1CCC2(O)C(=O)COC(=O)CCC(=O)O (configuration not stated) | nt | nt | -6% | nt
Cc1nc2c(c(C)c1CCC(=O)N1CCN(c3ccccc3)CC1)c(=O)n(C)c(=O)n2C | nt | nt | 6% | -6%
COc1ccccc1N1CCN(/N=C/C=C\c2ccccc2[N+](=O)[O-])CC1 | 4% | 4% | 8% | 10%
COc1cc(CN2CCC(C(=O)N3CCN(c4ccccc4F)CC3)CC2)cc(OC)c1O | 5% | 1% | -3% | ?
CCc1ccc(NC2CC(=O)N(CCc3ccc(OC)c(OC)c3)C2=O)cc1 (configuration not stated) | -11% | 0% | -21% | 14µM*
CC1(C(=O)NS(=O)(=O)c2ccc(Br)cc2)CCN1C(=O)Cc1cccs1 (configuration not stated) | 1% | nt | 1% | nt
CCc1nnc(NC(=O)c2nc(SCc3ccccc3F)ncc2Cl)s1 | nt | nt | 0% | -2%
O=C(COC(=O)c1cccs1)c1ccc2c(c1)OCCO2 | ? | 13µM* | ? | 2%
CC(=C\c1ccccc1)/C=C1/SC(=S)N(C(C(=O)O)C(C)C)C1=O (configuration not stated) | 11% | 5% | 6% | 26%
O=C1c2cccc3cccc(c23)C(=O)N1c1nccs1 | 8% | 2% | 7% | 0%
CC(=O)c1cccc(N2C(=O)CC(N3CCN(S(=O)(=O)c4ccccc4F)CC3)C2=O)c1 (configuration not stated) | 3% | nt | 0% | nt
O=C(CSc1ccc2nnc(-c3ccccc3)n2n1)NCc1ccco1 | 9% | 5% | -2% | 45µM*
COc1ccc(OC)c(CCNC(=O)c2cc3c(-c4ccccc4F)nn(C)c3s2)c1 | nt | nt | -9% | 4%
Cc1ccc(-n2c(O)c(C=NCc3ccco3)c(=O)[nH]c2=S)cc1C | 2% | 11% | 4% | 10µM*
[O-][n+]1c2c(nn1-c1ccccc1)/C(=N/O)CCC2 | 7% | -7% | -5% | nt
CCN(CC)c1c([N+](=O)[O-])ncn1C | 7% | -1% | -3% | -13%
O=C(O)CCc1ccc(-c2ccc(Cl)cc2)n1Cc1ccco1 | -2% | 0% | -4% | 40µM*
CCOC(=O)c1c(-c2ccccc2)oc2ccc(NS(=O)(=O)c3ccc(C(C)C)cc3)cc12 | nt | nt | 3% | -1%
Cc1ccc(CNC(=O)C(=O)Nc2c3c(nn2-c2ccc(F)cc2)CSC3)cc1 | nt | nt | 1% | -2%
CCOc1ccc(CNC(=O)c2ccc(CSc3nc4ccncc4n3Cc3ccc(F)cc3)cc2)cc1 | nt | nt | 2% | 0%
COC(=O)c1ccccc1NC1=C/C(=N\S(=O)(=O)c2ccc(C(=O)O)cc2)c2ccccc2C1=O | ? | -4% | -5% | 14µM*
O=C(N/N=C/c1ccc(N2CCOCC2)o1)c1ccccc1[N+](=O)[O-] | 7% | -8% | ? | 8.9µM*
O=C(CSc1nc(=O)[nH]c2c1CCCC2)NCc1ccccc1Cl | nt | nt | -7% | -2%
